Bioassay records as filed in PubChem.
D2 ag-1: human D2 receptor agonism in beta-arrestin assay. AID 624465. actives 0.084% (n = 360,000). DiscoveRx PathHunter D2 beta-arrestin, luminescence, 90 min; 100% = 57 uM dopamine signal. P14416. activation, % (test concentration not listed); in the data active = activation above about 40%; inconclusive = between about 15% and that limit
Target sequence (P14416 whole entry, looked up): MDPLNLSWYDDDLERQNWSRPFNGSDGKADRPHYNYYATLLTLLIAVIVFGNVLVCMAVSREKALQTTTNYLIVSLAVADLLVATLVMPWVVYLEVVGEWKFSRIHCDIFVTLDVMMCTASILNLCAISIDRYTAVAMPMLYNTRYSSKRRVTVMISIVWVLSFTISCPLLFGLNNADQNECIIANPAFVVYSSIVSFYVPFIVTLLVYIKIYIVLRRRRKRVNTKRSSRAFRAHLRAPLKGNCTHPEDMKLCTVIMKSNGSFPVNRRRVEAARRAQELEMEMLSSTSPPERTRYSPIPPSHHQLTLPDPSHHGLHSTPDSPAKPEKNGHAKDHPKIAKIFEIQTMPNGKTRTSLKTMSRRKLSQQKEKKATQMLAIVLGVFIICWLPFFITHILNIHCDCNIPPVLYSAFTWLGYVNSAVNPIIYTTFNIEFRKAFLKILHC
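DiscoveRx PathHunter D2 beta-arrestin cells (2,100/well) attached overnight, then compound-stimulated 90 min at 37 C in HBSS/10 mM HEPES/0.1% Tween-20 buffer; beta-galactosidase complementation read by luminescence after 1 h at ambient temperature. Dopamine 57 uM final (EC100) as control.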
D2 PAM-1: potentiates the human D2 dopamine receptor allosterically | DiscoveRx D2 beta-arrestin cells, luminescence, 90 min; 100% = 57 uM dopamine signal | AID 624464 | actives 0.23% (n = 360,000) | P14416 | potentiation, % (concentration not given with the values); in the data active = potentiation above about 50%; inconclusive = mostly about 30% to 49%
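D2 cells co-treated with compound plus 50 nM dopamine (EC20) for 90 min at 37 deg C to detect potentiation. Beta-arrestin recruitment was read as enzyme-fragment luminescence after 1 h at ambient temperature. Full response was set by 57 uM dopamine.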
D2 ag-2: D2 dopamine receptor (human) agonism; P14416; HEK293 T-REx D2 cells, calcium flux agonist mode; activation, % at 2 µM; actives 0.53% (n = 340,000); AID 485358;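 active = activation over 3 SD above normal in the single-dose calcium agonist read, cut at about 30% in these data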; note: 0% is about no effect
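In this primary screen, compounds producing a positive calcium signal within 180 s of addition to tetracycline-induced, force-coupled HEK293 Trex D2 cells are flagged; cells are dye-loaded with a no-wash calcium kit beforehand.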
D2 antagonist: antagonists of human D2 dopamine receptor. P14416. HEK293 TREx D2 cells, calcium flux, dopamine EC80. inhibition, % at 10 µM. actives 2% (n = 340,000); in the data active = inhibition above about 30%; inactive = below that, where a call was filed; note: 0% is about no effect
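Read-out: kinetic calcium fluorescence (1 cycle/s) in inducible HEK293 T-REx D2 cells after an EC80 dopamine addition that followed 180 s compound preincubation. Loss of the dopamine response indicates antagonism.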
D2 PAM-2: positively modulates the human D2 dopamine receptor allosterically | potentiation, % at 10 µM | actives 0.34% (n = 340,000) | HEK293 T-REx D2, calcium flux, EC20 dopamine potentiation;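 active = potentiation over 3 SD above the plate norm, cut at about 30% in these data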; note: 0% is about no effect
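Using a no-wash calcium dye in inducible, force-coupled HEK293 Trex cells expressing D2, we tracked fluorescence each second for 180 s after compound, then for 180 s after EC20 dopamine to detect augmented signalling.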
D3 arrestin ag: D3 receptor agonism confirmed, beta-arrestin readout; AID 720506; actives 4% (n = 2,300); Potency, µM (top dose mostly 76.9 µM), inactives show at the highest dose activation, hits mostly activators; shares compounds with D2 ag-2; DiscoveRx D3 beta-arrestin cells, luminescence, 90 min;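 note: potency is the fitted concentration of half-maximal effect; 100% = dopamine control response; nearly all actives have a fitted effect of over 70% in size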
D2 ag-3: D2 receptor agonism, beta-arrestin counterscreen; shares compounds with D2 ag-2; DiscoveRx PathHunter D2 beta-arrestin, luminescence, 90 min; response scale: percent relative to full dopamine signal; AID 720507; Potency, µM (top dose mostly 76.9 µM), inactives show at the highest dose activation, hits mostly activators; actives 5.9% (n = 2,300); note: potency is the fitted concentration of half-maximal effect; % of control where 0% means no effect; nearly all actives have a fitted effect of over 70% in size
Starred values were filed as active, the others as inactive; ? = inconclusive; · = no result shown. This is a sample that favours compounds with a hit; in the whole collection about 2.4% have one here. Unless noted, calls come from the whole dose curve; as a rule, active = well fitted activation curve with a large enough effect; inconclusive = small, poorly fitted or top-dose-only effect; inactive = flat fitted curve, though single readings scatter.

SMILES | D2 ag-1 | D2 PAM-1 | D2 ag-2 | D2 antagonist | D2 PAM-2 | D3 arrestin ag | D2 ag-3
Cc1nc2ccn(Cc3ccco3)c(=O)c2cc1C(=O)NCc1ccc(F)cc1 | · | · | 1 | · | -14 | · | ·
CCc1ccc(NC(=O)c2nnn(Cc3cccc(C(F)(F)F)c3)c2N)cc1 | · | · | -1 | · | 14 | · | ·
Cc1ccc(C(=O)N2CCN(Cc3ccc4c(c3)OCO4)CC2)o1 | 3 | -35 | · | · | · | 11% | 6%
O=C(Nc1ccc(-c2nc3ccccc3o2)cc1)c1cc(-n2cnnc2)ccc1Cl | 2 | 19 | 0 | 7 | 9 | ? | 6%
Cc1c(-c2ccccc2)nc2ccccc2c1C(=O)OCC(=O)Nc1ncc(C(F)(F)F)cc1Cl | 1 | -6 | 0 | 30* | 5 | -4% | 1%
O=C(OCc1ccccc1)C1CCN(S(=O)(=O)c2cccs2)CC1 | -3 | -6 | · | · | · | · | ·
CN(C)c1cc(Nc2ccc(O)cc2)c([N+](=O)[O-])c2nonc12 | -7 | -4 | -2 | -6 | 9 | · | ·
COCCN(C(=O)CCC(=O)Nc1cc(C)on1)C(C(=O)NC(C)(C)C)c1ccccc1Cl (stereo not given) | 1 | -2 | -3 | 45* | · | · | ·
N#CC1(NC(=O)CN2CCc3ccccc3C2)CCCC1 | 4 | 0 | 16 | 8 | -32 | 1% | 10%
CS(=O)(=O)Nc1ccccc1C(=O)Nc1cc(Cl)cc(Cl)c1 | -2 | -6 | 7 | -1 | 3 | 19% | 23%
Cc1ccc2occ(CC(=O)Nc3ccc(Cl)c(C(F)(F)F)c3)c2c1 | · | · | 0 | · | -6 | · | ·
CN(C)S(=O)(=O)c1cccc(NC(=O)CSc2ncnc3ccccc23)c1 | 13 | 5 | · | · | · | ? | ?
CCOc1ccc(C2c3c(oc4ccc(C)cc4c3=O)C(=O)N2CCCN(C)C)cc1 (stereo not given) | · | · | -1 | · | 15 | · | ·
O=C(/C=C/c1ccccc1)NCC(=O)N/N=C/c1cccs1 | -3 | -4 | 43* | 3 | -19 | -9% | -1%
COc1ccccc1N1CCN(C2CCN(C(=O)c3cc(OC)c(OC)c(OC)c3)CC2)CC1 | 3 | -11 | 3 | 4 | -16 | · | ·
CN(C)S(=O)(=O)c1cccc(C(=O)NCc2ccco2)c1 | 0 | -15 | 0 | -15 | 3 | · | ·
O=C(NCc1ccccc1Cl)c1ccc(-n2cnc3cccnc32)cc1 | · | · | · | · | 0 | · | ·
CCc1ccccc1NC(=S)N1CCN(c2ccccn2)CC1 | 3 | -16 | 33* | 1 | -16 | -7% | ?
C=CCNCc1cc(=O)n2c(-c3ccccc3)csc2n1 | 9 | -2 | 47* | 30 | -15 | -1% | 16%
CN(C)c1ccc(/C=N/N(CCO)C2=NS(=O)(=O)c3ccccc32)cc1 | -9 | -19 | 6 | -7 | 0 | 6% | -1%
COc1ccc(N2CCN(c3nc(Nc4ccc(F)cc4)nc(OC)n3)CC2)cc1 | · | · | -1 | -22 | 33* | · | ·
CC(=O)N1CCc2c(sc3c2c(=O)n(CCc2ccccc2)c(=O)n3Cc2ccc(F)cc2)C1 | · | · | 0 | · | 6 | · | ·
CCCCOC(=O)c1ccc(NC(=O)c2cnc3n(c2=O)CCS3)cc1 | 1 | 14 | 0 | 4 | -1 | 10% | 17%
COc1ccc(C(=O)NCCn2cc(SCC(=O)NCCc3ccc(OC)c(OC)c3)c3ccccc32)cc1 | · | · | 0 | · | 3 | · | ·
O=C(Nc1ccnn1C1CCN(Cc2cc3ccccc3[nH]2)CC1)C1CCOC1 (stereo not given) | · | · | 42* | 28 | -22 | -6% | 0%
SMILES | D2 ag-1 | D2 PAM-1 | D2 ag-2 | D2 antagonist | D2 PAM-2 | D3 arrestin ag | D2 ag-3
Cc1ccc(CSCC(=O)NCc2cccnc2)cc1 | 0 | -3 | -1 | -1 | -3 | · | ·
Cc1cccc(N(C)C(=O)CN(C)S(=O)(=O)c2ccc3[nH]c4c(c3c2)CCCC4)c1 | · | · | 0 | · | 3 | · | ·
COc1cccc(OC)c1OCC(O)CN1CCN(c2ccccc2F)CC1 (stereo not given) | ? | -9 | 78* | 86* | -22 | ? | ?
CCN1C(=O)/C(=C/C=C2/Sc3ccc4ccccc4c3N2CCO)SC1=S | -2 | -4 | 0 | 6 | -1 | · | ·
CC(=O)c1ccc(OCC(O)CN2CCN(c3ccccn3)CC2)cc1 (stereo not given) | 47* | 94* | 83* | 88* | -20 | ? | 4µM*
Cc1ccc(-c2c(C(=O)N/N=C/c3cccs3)nnn2-c2nonc2N)cc1 | 2 | -2 | · | · | 16 | -3% | -2%
COc1ccccc1NC(=O)N1CCN(c2ccccc2F)CC1 | -1 | -12 | · | · | · | · | ·
COc1ccc(CN(C)C(=O)CNC(=O)c2cccs2)c(OC)c1 | 8 | 0 | 0 | -1 | -2 | · | ·
N#C/C(=C\c1c(N2CCCCCC2)nc2ccccn2c1=O)C(=O)NC1CCS(=O)(=O)C1 (stereo not given) | 0 | -19 | 0 | -6 | -10 | · | ·
O=C(Cn1ncc2c([nH]c3ccccc32)c1=O)NCCCN1CCN(c2ccccc2)CC1 | ? | -27 | -1 | 103* | -2 | 13% | ?
COc1cccc(N2CCN(c3ccc4nnc(CCC(=O)N5CCC(C)CC5)n4n3)CC2)c1 | -2 | 13 | 1 | -9 | -1 | · | ·
O=C(NCc1n[nH]c(=O)c2ccccc12)C1CC(=O)N(c2ccc(Cl)cc2)C1 (stereo not given) | -2 | 5 | 5 | -14 | -7 | -18% | -3%
CCc1ccc(C(=O)c2cn(CC(=O)Nc3cc(OC)ccc3OC)c3ccc(Cl)cc3c2=O)cc1 | · | · | 1 | · | -25 | · | ·
N#C/C(=C\c1ccc(-c2ccccc2C(=O)O)o1)c1nc2ccccc2[nH]1 | -9 | 2 | 8 | -17 | 5 | 3% | -3%
Cc1ccc(/C=N/Nc2ccc(Cl)c(C(=O)O)c2)s1 | 5 | 51* | -1 | -7 | 9 | · | ·
CC(C)N1CCc2c(sc(NC(=O)CCc3ccccc3)c2C(N)=O)C1 | -1 | -4 | -1 | 10 | 25 | · | ·
O=C(c1ccco1)N1CCN(CCCCOc2cccc3ccccc23)CC1 | ? | 3 | 76* | 84* | -26 | ? | ?
CCOC(=O)c1cc(-c2ccccc2)n(CCC(=O)NCCc2ccc(C)cc2)c1C | · | · | 1 | · | 2 | · | ·
Cc1cc(=O)n2nc(N3CCC(C(=O)Nc4ccc(C(C)C)cc4)CC3)sc2n1 | · | · | 0 | · | 7 | · | ·
O=C(c1cccs1)N1CCC(N2CCN(c3ccccc3)CC2)CC1 | ? | 1 | 85* | 54* | -25 | 7.1µM* | ?
